From PubChem BioAssay (EPA / NIEHS)
Where “and” joins values, the source holds several entries; their conditions need not be identical. Equal entries are not always repeated. Results filed as inconclusive are left out. More than one record can exist for a structure, and the calls need not agree. Calls of active or inactive are those of the source. How the source made its calls, unless noted: active means hit-call score of the fitted dose curve at least 0.9, where 1 is the maximum; inconclusive means response in the unintended direction; inactive means score below 0.9.

Assays:
[1] = ATG_TCF_b_cat_CIS: Attagene CIS-FACTORIAL HepG2 Assay for human T-Cell-Factor with beta-catenin (TCF/b-cat) (AID 2282965; active means hit-call score of the fitted dose curve at least 0.9, where 1 is the maximum; inactive means score below 0.9); conditions: HepG2 TCF/beta-catenin cis-reporter transcription, actives raise or lower the signal
How it was run: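 Measured: reporter mRNA in HepG2 transiently transfected with cis-promoter reporter units, 24 h after chemical addition. Fitting was bidirectional, DMSO as negative control.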

[2] = ATG_TAL_CIS: Attagene CIS-FACTORIAL HepG2 Assay for human TAL Basal Promoter (AID 2282966; active means hit-call score of the fitted dose curve at least 0.9, where 1 is the maximum; inactive means score below 0.9;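 further: background control endpoint measuring basal TAL promoter reporter mRNA not a specific factor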); conditions: HepG2 Attagene cis-factorial TAL promoter reporter; actives raise or lower the signal
How it was run: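 In this cell-based multiplex, HepG2 liver cells bearing cis-promoter reporter constructs are dosed for 24 hours. Total RNA is reverse-transcribed and amplified, labelled fragments are sized by capillary electrophoresis, and signal changes are fitted bidirectionally versus DMSO.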

[3] = ATG_TGFb_CIS: Attagene CIS-FACTORIAL HepG2 Assay for human Transforming Growth Factor (TGF) (AID 2282967; active means hit-call score of the fitted dose curve at least 0.9, where 1 is the maximum; inactive means score below 0.9); conditions: HepG2 Attagene CIS TGFb reporter, mRNA transcription; actives raise or lower the signal
How it was run: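 HepG2 cells transiently transfected with cis-promoter-driven multiple reporter units measure endogenous TF activity; reporter mRNA quantified at 24 h by RT-PCR, FAM labeling, HpaI digestion and capillary electrophoresis. Bidirectional fit vs DMSO.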

[4] = ATG_VDRE_CIS: Attagene CIS-FACTORIAL HepG2 Assay for human Vitamin D Receptor Element (VDRE) (AID 2282968; active means hit-call score of the fitted dose curve at least 0.9, where 1 is the maximum; inactive means score below 0.9); conditions: HepG2 VDRE cis-reporter transcription, actives raise or lower the signal
How it was run: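 In transiently transfected HepG2 liver cells, gain or loss of reporter mRNA after 24 h exposure is scored relative to DMSO, using fluorescence detection by capillary electrophoresis of RT-PCR products.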

[5] = molecular target: Nuclear receptor subfamily 1 group I member 3 (Homo sapiens) (UniProt Q14994); experiment: ATG_CAR_TRANS: Attagene TRANS-FACTORIAL HepG2 Assay for human Constitutive Androstane Receptor (CAR) (AID 2282969); conditions: HepG2 Attagene TRANS-FACTORIAL CAR reporter;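 further: activators raise reporter mRNA above DMSO so AC50 marks induction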
Chain of Nuclear receptor subfamily 1 group I member 3 (Homo sapiens) (Q14994 whole entry, looked up, the tested form may be a part): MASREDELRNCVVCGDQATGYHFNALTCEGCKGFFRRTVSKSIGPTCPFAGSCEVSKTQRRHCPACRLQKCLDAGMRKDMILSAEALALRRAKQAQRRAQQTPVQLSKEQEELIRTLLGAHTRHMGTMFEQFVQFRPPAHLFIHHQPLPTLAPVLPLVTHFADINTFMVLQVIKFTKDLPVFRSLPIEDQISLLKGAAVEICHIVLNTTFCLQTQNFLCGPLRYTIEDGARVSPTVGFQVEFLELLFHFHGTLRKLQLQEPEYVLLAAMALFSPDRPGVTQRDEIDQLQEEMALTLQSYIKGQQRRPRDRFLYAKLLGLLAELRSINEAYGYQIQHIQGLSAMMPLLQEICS
How it was run: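 Readout is reporter mRNA induction, quantified by fluorescent primer extension and capillary electrophoresis after RT-PCR. Cells were HepG2 transiently carrying chimeric NR-Gal4 constructs with GAL4-UAS reporters, treated for 24 h; activity scored upward from DMSO.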

[6] = molecular target: Estrogen receptor (Homo sapiens) (UniProt P03372); experiment: ATG_ERa_TRANS: Attagene TRANS-FACTORIAL HepG2 Assay for human Estrogen Receptor alpha (ERa) (AID 2282970); conditions: HepG2 Attagene TRANS ERa GAL4 reporter, mRNA
Chain of Estrogen receptor (Homo sapiens) (P03372 whole entry, looked up, the tested form may be a part): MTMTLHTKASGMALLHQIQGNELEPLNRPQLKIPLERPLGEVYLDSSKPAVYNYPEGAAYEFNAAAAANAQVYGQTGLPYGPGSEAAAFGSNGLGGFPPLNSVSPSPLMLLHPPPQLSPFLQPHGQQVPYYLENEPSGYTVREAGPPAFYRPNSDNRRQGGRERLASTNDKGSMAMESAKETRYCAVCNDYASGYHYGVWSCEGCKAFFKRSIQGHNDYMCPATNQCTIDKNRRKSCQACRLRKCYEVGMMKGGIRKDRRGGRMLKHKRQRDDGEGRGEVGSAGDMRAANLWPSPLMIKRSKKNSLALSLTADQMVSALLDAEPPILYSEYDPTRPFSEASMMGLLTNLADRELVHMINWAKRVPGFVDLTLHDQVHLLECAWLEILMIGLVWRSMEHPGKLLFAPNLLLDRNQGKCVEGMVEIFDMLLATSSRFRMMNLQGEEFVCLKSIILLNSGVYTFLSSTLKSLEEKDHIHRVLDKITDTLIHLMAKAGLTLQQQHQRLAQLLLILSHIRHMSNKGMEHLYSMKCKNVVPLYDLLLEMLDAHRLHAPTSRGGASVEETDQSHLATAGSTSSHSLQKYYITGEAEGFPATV
How it was run: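 After 24 h of compound treatment, RNA from HepG2 cells bearing transfected GAL4-UAS reporter constructs is converted to cDNA, amplified and fluorescently labelled. Capillary electrophoresis resolves the ERa-linked reporter; DMSO serves as negative control.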

[7] = molecular target: Steroid hormone receptor ERR1 (Homo sapiens) (UniProt P11474); experiment: ATG_ERRa_TRANS: Attagene TRANS-FACTORIAL HepG2 Assay for human Estrogen-Related Receptor alpha (ERRa) (AID 2282971); conditions: HepG2 Attagene TRANS reporter, ERRa transactivation
Chain of Steroid hormone receptor ERR1 (Homo sapiens) (P11474 whole entry, looked up, the tested form may be a part): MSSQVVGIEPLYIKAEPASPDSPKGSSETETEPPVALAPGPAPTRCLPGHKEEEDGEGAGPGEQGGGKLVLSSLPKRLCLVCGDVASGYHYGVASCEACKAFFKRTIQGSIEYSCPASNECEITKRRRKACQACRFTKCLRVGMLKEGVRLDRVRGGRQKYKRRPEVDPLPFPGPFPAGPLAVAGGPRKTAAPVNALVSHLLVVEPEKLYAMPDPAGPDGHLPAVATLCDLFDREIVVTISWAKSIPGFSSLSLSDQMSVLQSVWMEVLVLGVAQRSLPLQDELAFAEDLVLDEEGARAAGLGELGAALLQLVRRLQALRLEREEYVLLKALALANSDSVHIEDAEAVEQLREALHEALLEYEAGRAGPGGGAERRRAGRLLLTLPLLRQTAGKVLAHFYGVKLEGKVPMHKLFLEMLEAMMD
How it was run: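 Transfected HepG2, 24 h dosing, ERRa-Gal4 chimera driving GAL4-UAS reporter. Readout: reporter mRNA via RT-PCR plus capillary electrophoresis (fluorescence). Positive direction vs DMSO control.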

[8] = molecular target: X-box-binding protein 1 (Homo sapiens) (UniProt P17861); experiment: ATG_Xbp1_CIS: Attagene CIS-FACTORIAL HepG2 Assay for human X-box Binding Protein 1 (XBP1) (AID 2282972; active means hit-call score of the fitted dose curve at least 0.9, where 1 is the maximum; inactive means score below 0.9); conditions: HepG2 XBP1 cis-element reporter, Attagene multiplex; actives raise or lower the signal
Chain of X-box-binding protein 1 (Homo sapiens) (P17861 whole entry, looked up): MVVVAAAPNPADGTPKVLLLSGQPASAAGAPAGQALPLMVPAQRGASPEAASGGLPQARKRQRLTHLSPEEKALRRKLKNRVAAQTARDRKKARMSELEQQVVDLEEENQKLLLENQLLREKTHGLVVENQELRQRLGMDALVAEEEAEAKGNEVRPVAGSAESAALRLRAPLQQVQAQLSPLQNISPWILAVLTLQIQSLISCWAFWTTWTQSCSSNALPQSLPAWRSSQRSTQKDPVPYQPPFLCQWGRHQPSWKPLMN
How it was run: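 HepG2 cells transiently transfected with cis-regulated multiple reporter transcription units; endogenous transcription factor activity measured 24 hours after chemical dosing. Reporter mRNA quantified by RT-PCR, 6-FAM primer extension, HpaI digestion and capillary electrophoresis; bidirectional fitting versus DMSO.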

[9] = ATG_M_19_TRANS: Attagene TRANS-FACTORIAL HepG2 Assay for M19 Transcription Factor (Internal Marker) (AID 2282974); conditions: HepG2 Attagene TRANS-FACTORIAL M19 internal marker reporter
How it was run: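 Transfected HepG2 (GAL4-UAS MRTUs), 24 h compound, TriZol RNA, DNase-treated RT, reporter PCR, FAM label, HpaI digest, CE fluorescence; gain vs DMSO.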

[10] = ATG_GAL4_TRANS: Attagene TRANS-FACTORIAL HepG2 Assay for GAL4 (Internal Marker) (AID 2282976); conditions: HepG2 Attagene TRANS GAL4 internal marker reporter
How it was run: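 RT-PCR/capillary electrophoresis readout of reporter mRNA. HepG2, transient MRTU transfection (GAL4-UAS reporters), 24 h compound exposure. Background-control endpoint, positive direction vs DMSO baseline.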

[11] = molecular target: Estrogen-related receptor gamma (Homo sapiens) (UniProt P62508); experiment: ATG_ERRg_TRANS: Attagene TRANS-FACTORIAL HepG2 Assay for human Estrogen-Related Receptor gamma (ERRg) (AID 2282977); conditions: HepG2 Attagene TRANS reporter, ERRg transactivation;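 further: hits increase reporter signal over DMSO so potencies reflect activators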
Chain of Estrogen-related receptor gamma (Homo sapiens) (P62508 whole entry, looked up, the tested form may be a part): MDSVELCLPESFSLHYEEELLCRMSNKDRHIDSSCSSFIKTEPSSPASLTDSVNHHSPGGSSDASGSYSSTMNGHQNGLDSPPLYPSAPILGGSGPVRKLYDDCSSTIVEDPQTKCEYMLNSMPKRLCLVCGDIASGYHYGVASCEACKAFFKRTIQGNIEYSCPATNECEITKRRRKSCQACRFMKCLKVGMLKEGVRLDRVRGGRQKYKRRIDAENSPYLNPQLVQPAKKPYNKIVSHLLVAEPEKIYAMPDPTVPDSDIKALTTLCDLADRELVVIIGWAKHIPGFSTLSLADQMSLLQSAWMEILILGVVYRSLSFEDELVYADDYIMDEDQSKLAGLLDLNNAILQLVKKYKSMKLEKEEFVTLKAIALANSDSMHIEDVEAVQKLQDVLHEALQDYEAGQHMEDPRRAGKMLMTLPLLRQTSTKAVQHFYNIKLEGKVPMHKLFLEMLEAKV
How it was run: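 Transient HepG2 transfectants, 24 h compound exposure, GAL4-UAS reporter mRNA by RT-PCR/6-FAM labelling/capillary electrophoresis; positive direction vs DMSO.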

[12] = molecular target: Bile acid receptor (Homo sapiens) (UniProt Q96RI1); experiment: ATG_FXR_TRANS: Attagene TRANS-FACTORIAL HepG2 Assay for Farnesoid X Receptor (FXR) (AID 2282979); conditions: HepG2 Attagene TRANS FXR-GAL4 reporter transcription;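 further: hits raise reporter mRNA above DMSO so AC50 marks FXR activation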
Chain of Bile acid receptor (Homo sapiens) (Q96RI1 whole entry, looked up, the tested form may be a part): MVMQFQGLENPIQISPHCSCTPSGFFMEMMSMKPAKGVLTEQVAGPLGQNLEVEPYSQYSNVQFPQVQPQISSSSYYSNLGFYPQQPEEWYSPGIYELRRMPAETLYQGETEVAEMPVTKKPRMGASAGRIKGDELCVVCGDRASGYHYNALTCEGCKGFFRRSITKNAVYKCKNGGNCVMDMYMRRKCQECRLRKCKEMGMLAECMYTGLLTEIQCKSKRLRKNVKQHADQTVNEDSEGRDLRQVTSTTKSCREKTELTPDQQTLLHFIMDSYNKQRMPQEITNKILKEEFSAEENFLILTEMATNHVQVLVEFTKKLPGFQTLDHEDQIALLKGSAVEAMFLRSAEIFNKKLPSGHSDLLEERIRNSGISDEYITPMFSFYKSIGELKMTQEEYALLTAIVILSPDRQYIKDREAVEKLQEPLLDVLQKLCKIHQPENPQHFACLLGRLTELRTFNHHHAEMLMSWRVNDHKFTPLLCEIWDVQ
How it was run: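 Read-out: fluorescent reporter transcripts quantified by capillary electrophoresis after RT-PCR of total RNA. Source cells were HepG2 transiently carrying chimeric NR-GAL4 plus GAL4-UAS reporter units, dosed 24 h. Activity fitted upward relative to DMSO baseline.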

[13] = molecular target: Oxysterols receptor LXR-alpha (Homo sapiens) (UniProt Q13133); experiment: ATG_LXRa_TRANS: Attagene TRANS-FACTORIAL HepG2 Assay for human Liver X Receptor alpha (LXRa) (AID 2282980); conditions: HepG2 Attagene TRANS reporter, LXRa transactivation
How it was run: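 Read-out: reporter transcript levels by RT-PCR plus capillary electrophoresis, fluorescence intensity. Transiently transfected HepG2, exogenous NR-GAL4 chimera, GAL4-UAS reporters; 24 h compound exposure. Activity = increase over DMSO negative control.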

[14] = molecular target: Oxysterols receptor LXR-beta (Homo sapiens) (UniProt P55055); experiment: ATG_LXRb_TRANS: Attagene TRANS-FACTORIAL HepG2 Assay for human Liver X Receptor beta (LXRb) (AID 2282981); conditions: HepG2 Attagene TRANS GAL4-LXRb reporter, mRNA
Chain of Oxysterols receptor LXR-beta (Homo sapiens) (P55055 whole entry, looked up, the tested form may be a part): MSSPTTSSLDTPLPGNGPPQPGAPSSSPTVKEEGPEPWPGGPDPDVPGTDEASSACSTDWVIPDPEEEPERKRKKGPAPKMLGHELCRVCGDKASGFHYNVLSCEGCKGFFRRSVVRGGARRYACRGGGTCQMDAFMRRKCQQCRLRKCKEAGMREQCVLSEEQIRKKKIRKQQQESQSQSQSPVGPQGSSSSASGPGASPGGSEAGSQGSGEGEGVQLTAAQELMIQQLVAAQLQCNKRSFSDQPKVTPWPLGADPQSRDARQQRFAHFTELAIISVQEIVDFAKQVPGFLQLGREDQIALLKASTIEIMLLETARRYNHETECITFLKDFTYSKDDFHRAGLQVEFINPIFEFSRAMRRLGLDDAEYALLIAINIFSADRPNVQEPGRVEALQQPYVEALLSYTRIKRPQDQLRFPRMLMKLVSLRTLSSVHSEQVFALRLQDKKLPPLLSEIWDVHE
How it was run: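 Cells: HepG2, transiently transfected with GAL4-UAS reporter units plus LXRb-Gal4 fusion. Treatment: 24 h. Detection: reporter mRNA by RT-PCR, 6-FAM labelling, HpaI digestion, capillary electrophoresis.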

[15] = molecular target: Hepatocyte nuclear factor 4-alpha (Homo sapiens) (UniProt P41235); experiment: ATG_HNF4a_TRANS: Attagene TRANS-FACTORIAL HepG2 Assay for human Hepatocyte Nuclear Factor 4 alpha (HNF4a) (AID 2282982); conditions: HepG2 HNF4a transactivation reporter, mRNA readout
Chain of Hepatocyte nuclear factor 4-alpha (Homo sapiens) (P41235 whole entry, looked up): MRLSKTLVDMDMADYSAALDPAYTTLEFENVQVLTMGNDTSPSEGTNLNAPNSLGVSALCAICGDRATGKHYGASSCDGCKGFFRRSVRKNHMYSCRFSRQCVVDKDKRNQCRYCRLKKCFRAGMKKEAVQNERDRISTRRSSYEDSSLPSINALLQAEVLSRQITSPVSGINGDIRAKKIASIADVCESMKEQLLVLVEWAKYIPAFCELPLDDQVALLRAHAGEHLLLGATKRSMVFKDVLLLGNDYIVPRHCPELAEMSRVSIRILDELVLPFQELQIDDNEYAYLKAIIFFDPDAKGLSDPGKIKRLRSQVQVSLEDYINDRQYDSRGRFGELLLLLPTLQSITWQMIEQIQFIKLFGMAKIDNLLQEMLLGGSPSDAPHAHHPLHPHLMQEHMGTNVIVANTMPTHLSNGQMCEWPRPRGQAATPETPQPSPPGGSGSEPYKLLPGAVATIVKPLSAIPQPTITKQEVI
How it was run: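 Transfected HepG2 reporter cells are dosed for 24 h; reporter RNA is reverse-transcribed, amplified, fluorescently labelled and HpaI-digested before CE sizing. Positive-direction fit against DMSO.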

[16] = ATG_M_06_TRANS: Attagene TRANS-FACTORIAL HepG2 Assay for M06 Transcription Factor (Internal Marker) (AID 2282983); conditions: HepG2 Attagene TRANS M06 internal marker reporter
How it was run: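 After a 24 h chemical treatment of transfected HepG2, RNA underwent DNase I treatment, reverse transcription and reporter-specific PCR; labelled, HpaI-digested products were sized by capillary electrophoresis. Signal increase relative to DMSO defined activity.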

[17] = ATG_M_32_TRANS: Attagene TRANS-FACTORIAL HepG2 Assay for M32 Transcription Factor (Internal Marker) (AID 2282984); conditions: HepG2 Attagene TRANS M32 internal marker reporter;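 further: transcript level of a background control reporter unit measured by RT-PCR and capillary electrophoresis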
How it was run: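 Using transiently transfected HepG2 cells exposed to test chemicals for 24 h, reporter transcripts are converted to labelled cDNA fragments and quantified by capillary electrophoresis. DMSO defines the activity baseline.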

[18] = molecular target: Transcriptional activator Myb (Homo sapiens) (UniProt P10242); experiment: ATG_Myb_CIS: Attagene CIS-FACTORIAL HepG2 Assay for human Myeloblastosis (Myb) Proto-Oncogene Transcription Factor (AID 2282986; active means hit-call score of the fitted dose curve at least 0.9, where 1 is the maximum; inactive means score below 0.9); conditions: HepG2 Attagene CIS-FACTORIAL Myb reporter transcription; actives raise or lower the signal
How it was run: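 After 24 h of compound dosing, total RNA from transfected HepG2 cells is reverse-transcribed and the reporter sequences amplified, labeled and separated by capillary electrophoresis. Values come from bidirectional fitting against DMSO.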

[19] = molecular target: Glucocorticoid receptor (Homo sapiens) (UniProt P04150); experiment: ATG_GR_TRANS: Attagene TRANS-FACTORIAL HepG2 Assay for human Glucocorticoid Receptor (GR) (AID 2282978); conditions: HepG2 Attagene TRANS GR reporter, mRNA transcription;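 further: activators score as hits since higher reporter transcript over DMSO is fitted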
Chain of Glucocorticoid receptor (Homo sapiens) (P04150 whole entry, looked up): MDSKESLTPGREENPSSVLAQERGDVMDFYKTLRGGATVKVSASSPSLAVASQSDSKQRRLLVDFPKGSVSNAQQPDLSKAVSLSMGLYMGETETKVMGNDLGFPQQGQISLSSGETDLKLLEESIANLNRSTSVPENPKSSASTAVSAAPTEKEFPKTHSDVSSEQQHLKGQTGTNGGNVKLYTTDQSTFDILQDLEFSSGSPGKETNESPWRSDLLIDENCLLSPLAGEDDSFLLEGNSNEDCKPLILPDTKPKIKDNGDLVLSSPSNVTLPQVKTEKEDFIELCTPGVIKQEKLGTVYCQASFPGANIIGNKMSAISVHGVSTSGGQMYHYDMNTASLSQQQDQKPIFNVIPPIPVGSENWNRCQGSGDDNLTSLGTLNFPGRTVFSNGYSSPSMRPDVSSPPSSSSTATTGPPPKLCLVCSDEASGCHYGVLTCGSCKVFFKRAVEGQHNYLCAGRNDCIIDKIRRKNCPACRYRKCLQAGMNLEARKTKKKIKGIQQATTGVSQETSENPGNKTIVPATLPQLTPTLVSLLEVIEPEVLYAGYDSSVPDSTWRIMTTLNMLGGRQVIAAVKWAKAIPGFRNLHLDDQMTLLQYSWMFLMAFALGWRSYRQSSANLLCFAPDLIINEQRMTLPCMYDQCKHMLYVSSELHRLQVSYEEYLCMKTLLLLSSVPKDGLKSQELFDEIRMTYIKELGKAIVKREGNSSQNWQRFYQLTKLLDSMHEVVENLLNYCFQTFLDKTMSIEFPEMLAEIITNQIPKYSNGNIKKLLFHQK
How it was run: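 After 24 h incubation with test chemical, transfected HepG2 cells were lysed for RNA; reporter cDNA was amplified, FAM-labelled, HpaI-digested and sized on a capillary analyser. Signal gain relative to DMSO was scored.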

[20] = molecular target: Nuclear receptor subfamily 4 group A member 2 (Homo sapiens) (UniProt P43354); experiment: ATG_NURR1_TRANS: Attagene TRANS-FACTORIAL HepG2 Assay for human Nuclear Receptor Related Protein 1 (NURR1) (AID 2282985); conditions: HepG2 Attagene TRANS reporter, mRNA readout
Chain of Nuclear receptor subfamily 4 group A member 2 (Homo sapiens) (P43354 whole entry, looked up): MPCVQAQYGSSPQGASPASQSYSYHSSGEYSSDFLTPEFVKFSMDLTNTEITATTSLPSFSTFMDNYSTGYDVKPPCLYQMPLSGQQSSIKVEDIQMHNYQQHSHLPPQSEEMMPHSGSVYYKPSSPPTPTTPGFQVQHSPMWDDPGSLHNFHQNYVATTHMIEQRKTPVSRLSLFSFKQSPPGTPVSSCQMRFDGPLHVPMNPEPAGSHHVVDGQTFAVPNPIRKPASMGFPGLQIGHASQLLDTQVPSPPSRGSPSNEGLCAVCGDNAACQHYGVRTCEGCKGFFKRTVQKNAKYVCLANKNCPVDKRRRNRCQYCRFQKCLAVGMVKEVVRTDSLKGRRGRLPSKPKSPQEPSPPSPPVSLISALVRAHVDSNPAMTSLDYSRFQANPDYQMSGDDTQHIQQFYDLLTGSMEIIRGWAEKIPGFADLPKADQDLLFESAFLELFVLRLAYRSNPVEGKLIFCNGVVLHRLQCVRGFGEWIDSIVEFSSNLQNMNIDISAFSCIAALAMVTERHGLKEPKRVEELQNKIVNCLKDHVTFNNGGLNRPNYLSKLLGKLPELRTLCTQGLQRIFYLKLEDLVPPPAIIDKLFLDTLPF
How it was run: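 Cells: HepG2, transiently transfected. Exposure: 24 h. Detection: fluorescence of labelled RT-PCR products separated by capillary electrophoresis; upward fit versus DMSO.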

Measured: AC50

N#Cc1nn(-c2c(Cl)cc(C(F)(F)F)cc2Cl)c(N)c1S(=O)C(F)(F)F (configuration not stated)
active: [4] 15.4 µM | [6] 11.8 µM | [8] 15.3 µM | [13] 18.5 µM | [14] 11.7 µM
inactive: [1] | [2] | [3] | [4] | [5] | [6] | [7] | [8] | [9] | [10] | [11] | [12] | [13] | [14] | [15] | [16] | [17] | [18]

CCCC1COC(Cn2cncn2)(c2ccc(Cl)cc2Cl)O1 (configuration not stated)
active: [4] 7.99 µM
inactive: [1] | [2] | [3] | [4] | [5] | [8] | [9] | [10] | [19] | [13] | [14] | [15] | [16] | [17] | [20]

CON(C)C(=O)Nc1ccc(Cl)c(Cl)c1
inactive: [1] | [2] | [3] | [4] | [5] | [6] | [7] | [8] | [9] | [10] | [11] | [19] | [13] | [14] | [15] | [16] | [17] | [20]
active: [4] 28.7 µM and 35.7 µM and 23.4 µM

Oc1ccccc1-c1ccccc1
inactive: [1] | [2] | [3] | [4] | [5] | [8] | [9] | [14] | [15] | [16] | [17] | [20]
active: [3] 87.5 µM | [4] 38.4 µM | [6] 31.1 µM and 27.8 µM

COC(=O)c1ccccc1C(=O)OC
not listed: [10] | [15] | [16] | [18] | [20]
inactive: all other assays above

COc1nc(C)nc(NC(=O)NS(=O)(=O)c2ccccc2CCC(F)(F)F)n1
not listed: [10]
inactive: all other assays above
